# Laboratory results as given in ChEMBL document CHEMBL5606458, “ASAP - ZIKV NS2B-NS3 protease fluorescence single point” (2024).
# The campaign covered roughly 2,700 compounds. About 160 (5.9%) showed an effect of 50% or more. The full list was thinned out, with strong results kept by preference.
# Molecular target: Nonstructural protein 3 (Zika virus) (UniProt A0A024AXB9)
# Sequence (A0A024AXB9 as listed by the source): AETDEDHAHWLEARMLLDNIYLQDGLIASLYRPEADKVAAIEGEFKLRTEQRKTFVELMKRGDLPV
structure (smiles),measurement,setting,value
N#CC1(c2ccccc2)CCN(Cc2c[nH]c3ccccc23)CC1,inhibition,"PRVABC59, Concentration 49.5 uM, Number of replicates 2.0, Standard deviation 0.4200874171769353 %",32%
same,inhibition,"PRVABC59, Concentration 99.01 uM, Number of replicates 2.0, Standard deviation 0.32673315924966934 %",34.4%
same,inhibition,"PRVABC59, Concentration 198.0 uM, Number of replicates 2.0, Standard deviation 0.06482927085509294 %",32.8%
FC(F)(F)c1ccccc1C1CCN(Cc2c[nH]c3ccccc23)CC1,inhibition,"PRVABC59, Concentration 49.5 uM, Number of replicates 2.0, Standard deviation 0.039004379485921774 %",33%
same,inhibition,"PRVABC59, Concentration 99.01 uM, Number of replicates 2.0, Standard deviation 0.833177783151486 %",38.2%
same,inhibition,"PRVABC59, Concentration 198.0 uM, Number of replicates 2.0, Standard deviation 1.0547312903060968 %",41.8%
c1ccc2c(CN3CCC(c4cscn4)CC3)c[nH]c2c1,inhibition,"PRVABC59, Concentration 49.5 uM, Number of replicates 2.0, Standard deviation 0.07712401232790286 %",65.8%
same,inhibition,"PRVABC59, Concentration 99.01 uM, Number of replicates 2.0, Standard deviation 0.031176529605690447 %",79.9%
same,inhibition,"PRVABC59, Concentration 198.0 uM, Number of replicates 2.0, Standard deviation 0.07383858119278165 %",89.2%
c1cc(C2CCN(Cc3c[nH]c4ccccc34)CC2)c2ccncc2c1,inhibition,"PRVABC59, Concentration 49.5 uM, Number of replicates 2.0, Standard deviation 0.9049501572428696 %",65.6%
same,inhibition,"PRVABC59, Concentration 99.01 uM, Number of replicates 2.0, Standard deviation 0.6350269036884285 %",80.3%
same,inhibition,"PRVABC59, Concentration 198.0 uM, Number of replicates 2.0, Standard deviation 0.1685064720944352 %",90%
C#CCn1ccnc(N2CC[C@H](CO)C2)c1=O,inhibition,"PRVABC59, Concentration 49.5 uM, Number of replicates 2.0, Standard deviation 1.0450300973032534 %",12.1%
same,inhibition,"PRVABC59, Concentration 99.01 uM, Number of replicates 2.0, Standard deviation 3.6329706761941627 %",19.8%
same,inhibition,"PRVABC59, Concentration 198.0 uM, Number of replicates 2.0, Standard deviation 1.3173095282768474 %",33.5%
CCCC[C@H](NC(=O)OC(C)(C)C)C(=O)N[C@H](C(=O)NCc1ccc(C(N)=O)cc1)c1ccc(OCc2ccccc2)cc1,inhibition,"PRVABC59, Concentration 49.5 uM, Number of replicates 2.0, Standard deviation 0.2512152790248196 %",-3.29%
same,inhibition,"PRVABC59, Concentration 99.01 uM, Number of replicates 2.0, Standard deviation 1.1330320426444238 %",4.53%
same,inhibition,"PRVABC59, Concentration 198.0 uM, Number of replicates 2.0, Standard deviation 0.18969183837952716 %",69.4%
CCCC[C@@H](NC(=O)OC(C)(C)C)C(=O)N[C@@H](C(=O)NCc1ccc(CN)cc1)c1ccc(OCc2ccccc2)cc1,inhibition,"PRVABC59, Concentration 49.5 uM, Number of replicates 2.0, Standard deviation 0.1534981479270999 %",98.5%
same,inhibition,"PRVABC59, Concentration 99.01 uM, Number of replicates 2.0, Standard deviation 0.024832248793042588 %",99.6%
same,inhibition,"PRVABC59, Concentration 198.0 uM, Number of replicates 2.0, Standard deviation 0.14898809796164614 %",99%
CCn1ccnc(N2CC[C@H](c3cccnc3)C2)c1=O,inhibition,"PRVABC59, Concentration 49.5 uM, Number of replicates 2.0, Standard deviation 0.6295639977718405 %",11.1%
same,inhibition,"PRVABC59, Concentration 99.01 uM, Number of replicates 2.0, Standard deviation 0.9611868657983497 %",17.2%
same,inhibition,"PRVABC59, Concentration 198.0 uM, Number of replicates 2.0, Standard deviation 2.077820749798943 %",29.9%
O[C@@H]1CNC[C@H]1c1c[nH]c2ccccc12,inhibition,"PRVABC59, Concentration 49.5 uM, Number of replicates 2.0, Standard deviation 0.0908773719339778 %",4.36%
same,inhibition,"PRVABC59, Concentration 99.01 uM, Number of replicates 2.0, Standard deviation 0.868383551474818 %",12%
same,inhibition,"PRVABC59, Concentration 198.0 uM, Number of replicates 2.0, Standard deviation 1.0703330421004655 %",25.3%
CCn1ccnc(N2CC[C@H](C#N)C2)c1=O,inhibition,"PRVABC59, Concentration 50.0 uM, Number of replicates 1.0",9.92%
same,inhibition,"PRVABC59, Concentration 100.0 uM, Number of replicates 2.0, Standard deviation 3.4431722905816002 %",15.4%
same,inhibition,"PRVABC59, Concentration 200.0 uM, Number of replicates 3.0, Standard deviation 5.353488841443075 %",26.6%
